Screening data deposited in PubChem by National Center for Advancing Translational Sciences (NCATS).
Sampled rows, rich in hits. Any-hit rate of the full collection: about 9%.
12-LOX inh – Primary qHTS assay for inhibitors of human arachidonate 12S-lipoxygenase (ALOX12): Round 2 | purified 12hLO, xylenol orange hydroperoxide absorbance | AID 1671190, 2021 | hit rate 1.1% among 580,000 | Potency, µM (titrated, usually from 108 µM), actives largely listed as inhibitors | Polyunsaturated fatty acid lipoxygenase ALOX12 (Homo sapiens), P18054
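Hydroperoxide product was detected by ferrous iron/xylenol orange as the 573 to 405 nm absorbance ratio. Arachidonic acid at 40 uM (final) was turned over for 30 min at room temperature by 150 nM human 12hLO, pH 7.0 Hepes buffer, after 15 min compound preincubation.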
HP1b chromo inh – HTS for Inhibitors of HP1-beta Chromodomain Interactions with Methylated Histone Tails; Chromobox protein homolog 1 (Homo sapiens), P83916; AlphaScreen HP1-beta / biotin-H3K9me3 peptide binding; Potency, µM (series often up to 114 µM), most hits filed as inhibitors; hit rate 0.56% among 390,000; AID 540317, 2011; further: nearly all actives have a fitted effect of over 70% in size
Target sequence (P83916 whole entry, looked up): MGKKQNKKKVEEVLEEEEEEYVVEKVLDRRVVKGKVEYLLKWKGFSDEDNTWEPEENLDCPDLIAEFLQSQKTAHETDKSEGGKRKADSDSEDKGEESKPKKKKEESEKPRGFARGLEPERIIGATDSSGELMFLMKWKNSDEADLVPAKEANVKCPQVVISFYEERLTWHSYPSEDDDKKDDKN
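AlphaScreen: HP1-beta (50 nM) preformed 30 min with biotin-H3(1-18)K9me3 peptide (50 nM) in PBS pH 7.4, 0.01% Tween-20. Compound added for 30 min at RT, then streptavidin donor/nickel chelate acceptor beads (10 ug/mL) for 30 min.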
PLK1 PBD inh – qHTS for Inhibitors of PLK1-PDB (polo-like kinase 1 - polo-box domain): Primary Screen; Plk1 PBD binding of FITC phosphopeptide, fluorescence polarization; Serine/threonine-protein kinase PLK1 (Homo sapiens), P53350; Potency, µM, usual class: inhibitors; hit rate 2.8% among 360,000; AID 720504, 2013; further: series mostly up to about 57 µM; nearly all actives have a fitted effect of over 65% in size
G9a inh – qHTS Assay for Inhibitors of Histone Lysine Methyltransferase G9a; hit rate 8.8% among 350,000; Potency, µM (series often up to 102 µM), actives largely listed as inhibitors; Histone-lysine N-methyltransferase EHMT2 (Homo sapiens), Q96KQ7; G9a H3K9 monomethylation, AlphaScreen, 2 h; further: nearly all actives have a fitted effect of over 75% in size
Target sequence (Q96KQ7 913-1193 limits assumed): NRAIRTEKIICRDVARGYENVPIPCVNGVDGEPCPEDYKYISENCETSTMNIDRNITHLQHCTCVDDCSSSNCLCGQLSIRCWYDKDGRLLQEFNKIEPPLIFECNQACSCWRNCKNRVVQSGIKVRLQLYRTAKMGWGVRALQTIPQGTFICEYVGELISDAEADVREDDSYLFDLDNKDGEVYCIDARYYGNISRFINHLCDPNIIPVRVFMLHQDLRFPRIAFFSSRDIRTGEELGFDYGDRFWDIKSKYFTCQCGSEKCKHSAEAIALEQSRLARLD
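Readings reflect AlphaScreen signal from monomethyl-H3K9 antibody detection. HMT at 20 nM; substrate b-H3K9 500 nM; cofactor SAM 20 uM; 2 h RT reaction; compounds tested as titrations in qHTS with 15 min preincubation.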
BAZ2B block – qHTS Assay for Inhibitors of BAZ2B; AlphaScreen BAZ2B-H3K14Ac peptide displacement; AID 504333, 2011; Bromodomain adjacent to zinc finger domain protein 2B (Homo sapiens), Q9UIF8; hit rate 4.4% among 360,000; Potency, µM (titrated, usually from 114 µM), actives largely listed as inhibitors; further: nearly all actives have a fitted effect of over 60% in size
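In this displacement format the biotinylated H3(5-23) peptide acetylated at Lys14 serves as ligand at 50 nM, with BAZ2B at 50 nM in PBS pH 7.4 containing 0.01% Tween-20. Donor and acceptor beads are 10 ug/mL final.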
JMJD2A Tudor inh – qHTS Assay for Inhibitors of JMJD2A-Tudor Domain; Lysine-specific demethylase 4A (Homo sapiens), O75164; AlphaScreen JMJD2A-Tudor / H3K4me3 peptide binding; Potency, µM (doses to about 114 µM), actives largely listed as inhibitors; hit rate 4.4% among 390,000; AID 504339, 2011; further: nearly all actives have a fitted effect of over 50% in size
Numbers stand for hits; ! = not active in a repeat; [ ] = remark or other dose. The call rests on the fitted dose curve; in most records, active means well fitted curve in the direction sought with a large enough effect; inconclusive means small, poorly fitted or top-dose-only effect, or another doubt; inactive means no such curve, though single readings can be large; an effect the other way counts as inactive or inconclusive.

For Cc1cc(NC(=O)CSc2nnnn2-c2ccc(C)c(C)c2)no1 the results were 12-LOX inh inactive, HP1b chromo inh inactive, PLK1 PBD inh inactive, BAZ2B block inactive and JMJD2A Tudor inh inactive.
Cc1oc(-c2cccc(Cl)c2)nc1CN1CCC(C(=O)N2CCN(c3ccccc3F)CC2)CC1 was read as 12-LOX inh inactive, HP1b chromo inh inactive, PLK1 PBD inh inactive, G9a inh inconclusive, BAZ2B block inactive and JMJD2A Tudor inh inconclusive.
`Cc1cc(Br)ccc1OCCCCNCCO` gave 12-LOX inh inactive, HP1b chromo inh inconclusive, PLK1 PBD inh inactive, BAZ2B block inconclusive and JMJD2A Tudor inh 3.2µM.
Screening CCOC(=O)C(Cc1ccnc2ccccc12)=NO returned 12-LOX inh inactive, HP1b chromo inh inactive, PLK1 PBD inh inactive and JMJD2A Tudor inh inactive.
For Cc1ccc(NC(=O)c2sc3nc(N4CCOCC4)c4c(c3c2N)CCCC4)cc1 the results were 12-LOX inh inactive and PLK1 PBD inh inconclusive.
For CN(NC(=O)c1ccc(Cl)cc1)c1cccc(Cl)n1 the results were 12-LOX inh inactive, HP1b chromo inh inactive, PLK1 PBD inh inactive, G9a inh inactive, BAZ2B block inactive and JMJD2A Tudor inh inactive.
`Cc1cc(C(=O)O)ccc1-n1c(C)cc(/C=C2\SC(=O)NC2=O)c1C` gave 12-LOX inh inactive, HP1b chromo inh inactive, PLK1 PBD inh inactive, G9a inh inconclusive, BAZ2B block inactive and JMJD2A Tudor inh inactive.
COc1ccc2[nH]c(C)c(C(=O)CN3CCC(Cc4ccccc4)CC3)c2c1 was read as 12-LOX inh 25.1µM.
C/C(=N\Nc1ccc2nncn2n1)c1ccccn1 was read as 12-LOX inh inactive, HP1b chromo inh inactive, PLK1 PBD inh inactive, G9a inh inactive, BAZ2B block 8.9µM and JMJD2A Tudor inh 22µM.
For CCSc1ccccc1C(=O)NCc1ccc(S(N)(=O)=O)cc1 the results were 12-LOX inh inactive, HP1b chromo inh inactive, PLK1 PBD inh inactive, G9a inh inconclusive, BAZ2B block inactive and JMJD2A Tudor inh inactive.
Screening CC1(c2ccccc2Cl)NC(=O)N(CC(=O)Nc2ccc(N3CCCCC3)cc2)C1=O (centres undefined) returned 12-LOX inh inactive, HP1b chromo inh inactive, PLK1 PBD inh inactive, G9a inh 14µM, BAZ2B block 35µM and JMJD2A Tudor inh inconclusive.
c1ccc(CSc2nnc(Cc3ccccc3)o2)cc1 was read as 12-LOX inh inactive, HP1b chromo inh inactive, PLK1 PBD inh inconclusive, G9a inh inconclusive, BAZ2B block inactive and JMJD2A Tudor inh 79µM.
For COc1ccccc1-c1c(C)nn2c(C(F)(F)F)cc(-c3ccccc3)nc12 the results were 12-LOX inh inactive, HP1b chromo inh inactive, G9a inh 8.91µM, BAZ2B block inconclusive and JMJD2A Tudor inh inactive.
NCCCC(N)(C(=O)O)C(F)F (centres undefined) was read as 12-LOX inh inactive, HP1b chromo inh inactive, PLK1 PBD inh inactive, G9a inh 7.1µM!, BAZ2B block inconclusive and JMJD2A Tudor inh inactive.
`CSc1nsc(NC(=O)CCNC(=O)c2ccc([N+](=O)[O-])cc2)n1` gave 12-LOX inh inactive, HP1b chromo inh inactive, PLK1 PBD inh 23.8µM, G9a inh inconclusive, BAZ2B block inactive and JMJD2A Tudor inh inconclusive.
COc1cc(CN2CCN(c3cccc(C)c3C)CC2)cc(OC)c1O was read as 12-LOX inh inconclusive, HP1b chromo inh inactive, PLK1 PBD inh inactive, G9a inh inconclusive, BAZ2B block 50µM and JMJD2A Tudor inh 1µM.
N#Cc1c(N)nc2c(c1-c1cccs1)CCCC2 was read as 12-LOX inh inactive, HP1b chromo inh inactive, PLK1 PBD inh inactive, G9a inh inactive, BAZ2B block inactive and JMJD2A Tudor inh inactive.
COc1ccc(NC(=O)CCN2CCN(Cc3ccccc3)CC2)c(OC)c1 was read as 12-LOX inh inactive, HP1b chromo inh inactive, PLK1 PBD inh inactive, G9a inh inactive[0.501 µM], BAZ2B block inactive and JMJD2A Tudor inh inactive.
Screening CCc1nc(N2CCC(C)CC2)c2oc3ccccc3c2n1 returned 12-LOX inh 11µM, HP1b chromo inh inactive, PLK1 PBD inh inactive, G9a inh 40µM, BAZ2B block inactive and JMJD2A Tudor inh inactive.
`O=C(COc1ccc(CNC[C@H]2O[C@@H](n3ccc(=O)[nH]c3=O)[C@H](O)[C@@H]2O)cc1)Nc1nccs1` gave 12-LOX inh inactive and PLK1 PBD inh inactive.
For COc1ccc(S(=O)(=O)N2CCCCCC2)cc1C(=O)N(C)CC(=O)Nc1ccccc1C(F)(F)F the results were 12-LOX inh inconclusive, HP1b chromo inh inactive, PLK1 PBD inh inactive, G9a inh inactive, BAZ2B block inactive and JMJD2A Tudor inh inactive.
`FC(F)(F)c1ccc(N2CCOCC2)c(NC2=NCCCCC2)c1` gave 12-LOX inh inconclusive, HP1b chromo inh inactive, PLK1 PBD inh inactive, G9a inh 50µM, BAZ2B block inconclusive and JMJD2A Tudor inh inactive.
COc1cc(C(C#N)N2N=C(c3ccccc3)CC2c2ccccc2)ccc1O (centres undefined) was read as 12-LOX inh inactive, HP1b chromo inh inactive, PLK1 PBD inh inactive, G9a inh inactive, BAZ2B block inactive and JMJD2A Tudor inh inactive.
For CN(C)c1ccc(/C=N/OC(=O)Nc2ccccc2)cc1 the results were 12-LOX inh inactive, HP1b chromo inh inactive, PLK1 PBD inh inactive, G9a inh inactive, BAZ2B block 71µM and JMJD2A Tudor inh inactive.
For CCOC(=O)c1cnn(CCOC(=O)c2ccccc2F)c1NC(=O)c1ccccc1F the results were 12-LOX inh inactive, HP1b chromo inh inactive, PLK1 PBD inh inactive, G9a inh inactive, BAZ2B block inactive and JMJD2A Tudor inh inactive.
Screening CCOc1ccc(OC(C)C(=O)NN)cc1 (centres undefined) returned 12-LOX inh inactive.
Screening COc1ccc(CCNc2oc(COc3ccc(Cl)cc3)nc2C#N)cc1OC returned 12-LOX inh inactive, HP1b chromo inh inactive, G9a inh inconclusive, BAZ2B block 20µM and JMJD2A Tudor inh inconclusive.
For COC(=O)c1cc(C2CC2)nc2c1c(C)nn2CC(=O)NC(C)C the results were 12-LOX inh inactive.
For CCNC(=S)NCc1ccc2[nH]c(C)cc2c1 the results were 12-LOX inh inconclusive, HP1b chromo inh inactive, PLK1 PBD inh inactive, G9a inh 50µM, BAZ2B block inconclusive and JMJD2A Tudor inh inconclusive.
CCn1c(=O)c(=O)[nH]c2cc(C(=O)NCC3CCCCC3)ccc21 was read as 12-LOX inh inactive, HP1b chromo inh inactive, PLK1 PBD inh inactive, G9a inh inconclusive, BAZ2B block inactive and JMJD2A Tudor inh inactive.
For CC(C)Sc1ccc(C(=O)Nc2ccc(F)cc2F)cn1 the results were 12-LOX inh inactive, HP1b chromo inh inactive, PLK1 PBD inh 19µM, G9a inh inactive, BAZ2B block inactive and JMJD2A Tudor inh inactive[11.4 µM].
`O=C(CN1CC(=O)Oc2ccccc21)OCC(=O)c1ccccc1` gave 12-LOX inh inactive, HP1b chromo inh inactive, PLK1 PBD inh inactive, G9a inh inconclusive, BAZ2B block 12.6µM and JMJD2A Tudor inh 20µM.
Cc1ccc(SCC(=O)NCc2ccco2)cc1 was read as 12-LOX inh inconclusive, HP1b chromo inh inactive, PLK1 PBD inh inactive, G9a inh inactive, BAZ2B block inactive and JMJD2A Tudor inh inactive.
